HSP90 refold inh = HSP90 inhibitors, primary screen, cell lysate, luminescence | 290,000 compounds, 0.91% hits | Heat shock protein HSP 90 (rabbit reticulocyte lysate; luciferase refolding) | Rabbit reticulocyte lysate, luciferase refolding luminescence, 3 h | inhibition, % at 5.6 µM;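 active = inhibition above the screen-wide mean plus 3 SD, computed separately per campaign, cut at about 16% in these data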;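 also: inhibitors lower the luminescence because luciferase stays unfolded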
TROY NFkB inh = inhibitors of TROY-driven NF-kB signaling, primary screen, Q293 LMP1-TROYcd cells, NF-kB luciferase, uHTS | 360,000 compounds, 0.98% hits | inhibition, % at 10 µM | Q293 LMP1-TROYcd NF-kB luciferase reporter, 4 h | AID 1347056, 2019;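 active = compounds whose plate-normalised and pattern-corrected inhibition of the luciferase reporter signal at the single screening dose is 50% or more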
HSF1 inhib = HSF1 inhibitors in luciferase reporter cells, primary screen, cell-based, NIH3T3, luminescence; NIH3T3-HGL HSE-luciferase, MG132-induced, luminescence 8 h; active compounds read low; activity change, negative = inhibition, % at 7.5 µM (by protocol); 300,000 compounds, 0.77% hits; AID 2098, 2009;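 active = more than half of replicate wells show activity change below -50%, luminescence cut by over half; inconclusive = some wells, but at most half, below -50%; inactive = no replicate well below -50%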;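 also: luciferase reports HSF-1 transcriptional activity via heat shock element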
HSF-1 act = HSF-1 activators, primary screen, NIH3T3-HGL cells, MG132 stress, luminescence, single point; NIH3T3-HGL HSF-1 luciferase reporter, 8 h; 100% = twice DMSO control signal; activation, % at 9 µM; 300,000 compounds, 1.7% hits;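 active = mean replicate activation of at least 50% with a set share of replicates each reaching 50%; inconclusive = only one of those two conditions met; inactive = mean below 50% and too few replicates reaching it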
EBV LMP1 NFkB = EBV LMP1-driven NF-kappaB luciferase reporter inhibitors, primary screen, cell-based, luminescence, single point | LMP1-induced NF-kappaB luciferase reporter cells | inhibition, % at 12.5 µM | AID 504558, 2011 | 350,000 compounds, 0.69% hits; in the data active = inhibition above about 41%; inconclusive = no clear call, values can overlap the other calls
TWEAK Fn14 block = inhibitors of TWEAK-Fn14 signaling, primary screen, luciferase reporter cells, uHTS; TWEAK-stimulated Fn14 reporter cells, luciferase luminescence, 8 h; inhibition, % at 10 µM; 360,000 compounds, 2% hits; in the data active = inhibition above about 50%
A number is an active result; – = inactive; ? = inconclusive; · = not tested or not shown. Shown are actives, neighbours in structure and some others; about 4.7% of the full set was active somewhere.

SMILES	HSP90 refold inh	TROY NFkB inh	HSF1 inhib	HSF-1 act	EBV LMP1 NFkB	TWEAK Fn14 block
Cc1ccc(NC(=O)CN2CCN(S(=O)(=O)c3ccc4c(c3)OCCO4)CC2)c(C)c1	·	–	·	·	–	–
O=C(O)Cn1c(SCCOc2ccc(Cl)cc2)nc2ccccc21	–	–	–	63.1	–	–
COC(=O)C1=C(C)NC(C)=C(C(=O)OC)C1C(=O)OCC(=O)NC1CCCCC1C (stereo not given)	·	–	·	·	–	–
Oc1ccc(Cn2ccnc2)c2cccnc12	–	–	–	–	–	–
CCOC(=O)C1(C)CCCN(C(=O)Cc2ccc3ccccc3c2)C1 (stereo not given)	·	–	·	·	·	–
COC(=O)c1ccc2c(=O)n(CCCCCC(=O)O)c(=S)[nH]c2c1	–	–	–	–	–	54
Cc1ccc(OCCSc2ncccn2)c(C)c1	–	–	–	62	–	–
CCc1nc2ccc(C(=O)Nc3ccc(Cl)c(Cl)c3)cn2c1N(C)Cc1ccc(OC)cc1	·	–	·	·	·	–
COC(=O)c1csc(-c2ccc(CO)o2)n1	·	–	·	·	·	–
COc1cc(/C=C(/C(=O)c2cccs2)c2nc3ccccc3[nH]2)ccc1O	–	–	–	82.0	–	–
COc1ccc(-n2cnc3scc(-c4ccccc4)c3c2=O)cc1	–	–	–	–	–	–
CCCNC(=O)C1(C)CCCN(Cc2c(F)cccc2F)C1 (stereo not given)	·	–	·	·	·	–
CCOc1ccc(NC(=O)c2cnsn2)cc1	–	–	·	·	56	57
O=C(CSc1nn(-c2ccccc2)c(=S)s1)Nn1cnnc1	–	–	–	–	–	–
CCc1nc2ccc(C(=O)Nc3cccc(OC)c3)cn2c1N(CC)Cc1cccc(Br)c1	·	–	·	·	·	–
O=C(C=Cc1ccccc1)CC(c1ccccc1)N1CCOCC1 (stereo not given)	·	–	·	·	–	92
CCOc1cc([N+](=O)[O-])cc2c1C(=O)Nc1ccccc1O2	–	–	–	–	69.1	–
CCCCn1nc(C(=O)NC2CCCCC2)c2ccccc2c1=O	·	–	·	·	–	–
O=C(CSc1nc2nc(-c3cccs3)cc(C(F)(F)F)c2c(=O)[nH]1)Nc1ccc(F)c(F)c1	–	–	–	–	–	69.8
COc1ccc(C(=O)C(C)OC(=O)C2CC3CCCC(C2)C3=O)cc1 (stereo not given)	·	–	·	·	–	–
CCn1c(NCc2cccc(OC)c2OC)nc2ccccc21	–	–	–	–	–	59.6
COc1ccc(NC(=O)c2c(Nc3ccccc3)sc(C(=O)c3ccc(F)cc3)c2N)cc1	–	–	–	–	–	52.0
Cc1ccc(C)c(-n2c(CNC(=O)c3ccco3)nnc2SCC(=O)N2CCc3ccccc32)c1	–	–	–	57.9	–	–
O=C(c1ccc(F)cc1)c1cc2ccccc2o1	–	–	–	–	–	–
CCc1ccccc1-n1c(SCC(=O)Nc2ccc3c(c2)OCCO3)nc2[nH]ncc2c1=O	–	79.7	-67.8	–	–	88.4
SMILES	HSP90 refold inh	TROY NFkB inh	HSF1 inhib	HSF-1 act	EBV LMP1 NFkB	TWEAK Fn14 block
O=C(NCc1ccco1)c1ccc(COc2cc(Cl)ccc2Cl)cc1	–	–	–	76.1	–	–
COc1cc(CC2C(=O)OCC2C(=O)c2ccc3c(c2)OCO3)cc(OC)c1OC (stereo not given)	·	–	·	·	–	–
CCOc1cc(/C=C(\C#N)C(=O)Nc2cccc(C(=O)O)c2)ccc1OCc1ccccc1Cl	–	–	–	–	–	–
CSc1ccc(CNC(=O)C2CCC(=O)N(CCc3ccc(Cl)cc3)C2)cc1 (stereo not given)	·	–	·	·	–	–
CC1(C)CC(=O)C=C(c2cccc(OC(=O)c3ccc(-c4ccccc4)cc3)c2)C1=O	·	–	·	·	–	–
O=C(NCCN1CCOCC1)c1cc2ccccc2o1	–	–	–	61.3	–	–
